# Laboratory results reported in ChEMBL document CHEMBL3988442, “University of Dundee, Small-Polar-MMV Screening Library” (2021).
# About 13,000 (27%) of roughly 48,000 compounds showed an effect of 50% or more. The list shows a part of the results.
# Tested on: Wolbachia pipientis
# Test: Anti-Wolbachia Cell-Based Screen
# Assay type: functional
# Parameters: scale not given: in the data most compounds retested in dose-response had high values
# Conditions: 5 µM
row,SMILES,Percent Effect [%]
1,Cn1cccc1C(O)CNS(=O)(=O)Cc1ccccc1 (stereo not drawn),-5.113
2,O=C1CSc2ccc(C(=O)N3CCCC(n4cccn4)C3)cc2N1 (stereo not drawn),11.58
3,CC1CN(S(=O)(=O)c2cc(S(C)(=O)=O)ccc2Br)c2cccnc2O1 (stereo not drawn),-14.61
4,CCOC(=O)[C@]12CCCN(Cc3nccs3)C[C@H]1CN(C(C)C)C2.O=C(O)C(F)(F)F.O=C(O)C(F)(F)F,-10.51
5,COCCO[C@H]1CCN(C(=O)c2cnccn2)[C@H]1Cc1ccncc1,-26.79
6,CCCS(=O)(=O)NC(=O)c1ccc(Br)o1,-3.964
7,O=C(Cc1cccc(F)c1F)NS(=O)(=O)c1cncc(Cl)c1,-8.127
8,CN1CCC(c2cccc(C(=O)N(C)C)n2)CC1,118.3
9,O=C(N1CCc2ccccc2CC1)C1(O)Cc2ccccc2C1,1.099
10,CC(C)N1CCOCC2(CN(Cc3nccs3)CCO2)C1.O=C(O)C(F)(F)F.O=C(O)C(F)(F)F (stereo not drawn),13.74
11,Cl.O=C(NC1CCCC1)c1ccnc(C2CCNCC2)c1,105.6
12,CCC(=O)N1CCC(Cc2cc(Nc3ncccn3)ncn2)CC1,93.47
13,Cn1nc(C(C)(C)C)cc1NC(=O)CSc1nnc[nH]1,-11.13
14,NC(=O)c1ccc(OCC(=O)NC2CCc3c(F)cccc32)cc1 (stereo not drawn),-9.741
15,OC(CN(Cc1ccccc1)Cc1ccon1)c1ccco1 (stereo not drawn),27.39
16,CC(NC(=O)N1CCS(=O)(=O)CC1)c1ccc(F)cc1Cl (stereo not drawn),-12.17
17,CCn1cc(CN2CCC(C3CCN(C)CC3)CC2)cc1C#N,8.542
18,O=C(NCc1ccccn1)[C@H]1COC[C@H]2CN(c3ncccn3)C[C@H]21.O=C(O)C(F)(F)F.O=C(O)C(F)(F)F,6.701
19,CCc1cnc(CN(C(C)=O)C2CCN(CCS(C)(=O)=O)C2)o1 (stereo not drawn),-15.83
20,CC(C)(O)CCc1cccc(C(=O)NCC2CN(S(C)(=O)=O)CCO2)c1 (stereo not drawn),-12.96
21,Cc1noc(C)c1CC(=O)NCCN1CCN(S(C)(=O)=O)CC1,-3.578
22,CCn1cc(CN2CCCN(C(=O)c3ccn(C)c(=O)c3)CC2)cn1,-5.674
23,COCCN1CCN(C(=O)c2ccc(C)cc2OC)[C@H]2CS(=O)(=O)C[C@H]21,5.009
24,Cc1nc(NC(=O)N(C)Cc2ccsc2)nn1C,1.412
25,Cc1cc(CNc2ccnn2C)ccc1-n1cncn1,1.687
26,CC(C)c1nc(C(=O)N2C[C@H]3CC[C@@H]2CN(C2CCOCC2)C3)cs1,-6.079
27,Cc1ncsc1C(=O)NCc1cccs1,-3.425

row,SMILES,Percent Effect [%]
1,COCCNC(=O)CN1CCCC1c1c(C)nn(C)c1Cl (stereo not drawn),87.98
2,Cc1ccc(C2CCCCCN2CCNS(C)(=O)=O)o1 (stereo not drawn),-18.53
3,O=C(c1ccncc1)N1CCC2(CC1)CC(Oc1cccnc1)CO2 (stereo not drawn),-1.534
4,CC(C)(NS(C)(=O)=O)C(=O)NCCc1csc2ccccc12,9.786
5,CCOc1ccc(C(=O)N(C)Cc2nccn2CC(F)(F)F)cc1,117.2
6,O=C(O)C1(Oc2ccc3ccccc3c2)CCN(c2ncccn2)CC1,-9.781
7,CC(C)c1cc(NCC2(CO)CCC2)ncn1,-3.782
8,Cc1cc(C)n(CC(=O)N2C[C@@H]3CC[C@H](C2)N(CC2CCC2)C3)c(=O)n1,9.507
9,NC(=O)c1cnn2c1NCC(CNC1(c3ccccc3)CCC1)C2 (stereo not drawn),91.1
10,COc1cccc(C(=O)N2CCN(CC(O)c3ccccc3)CC2)c1 (stereo not drawn),2.631
11,O=C(CNc1ccc(OC2CCOC2)cc1)NCc1ccc(F)cc1 (stereo not drawn),77.11
12,COCC(=O)N1CCCC2(CCN(CCN3CCCC3)CC2)C1.O=C(O)C(F)(F)F.O=C(O)C(F)(F)F,18.87
13,CCC(=O)NCC(c1ccc(SC)cc1)N1CCc2sccc2C1 (stereo not drawn),101.9
14,CC(C)Cc1cc(C(=O)N2CCCN(c3ncccn3)CC2)[nH]n1,-10.26
15,CC(=O)Nc1nc(CN2CCOC(Cn3nc(C)cc3C)C2)cs1 (stereo not drawn),94.09
16,Cc1cc(C[C@@H]2COC[C@@H]2NC(=O)CN2CCCCCC2)on1,40.3
17,CC(C)(C)CC(=O)N1CCc2sccc2C1,-0.9665
18,CCc1ccc(CC(=O)N2CCN(c3nccn3C)CC2)cc1,102.2
19,CN(C)Cc1ccnc(C2CCCN2Cc2ccc3ncccc3c2)n1 (stereo not drawn),102.5
20,CC(C)[C@H](NC(=O)NC1CCS(=O)(=O)C1)C(=O)NCc1ccccc1Cl (stereo partly drawn),-0.7444
21,Cc1nccn1C1CCCN(C(=O)Cn2ccc(=O)n(C)c2=O)C1 (stereo not drawn),-5.053
22,Cc1[nH]ncc1CCCNC(=O)N1CCC(C(N)=O)CC1,-4.643
23,Cc1nc(COc2ccc(OCC(N)=O)cc2)oc1C,23.22
24,O=C(Nc1cc(C(F)(F)F)ccc1Cl)c1ccc(N2CCCC2)nn1,13.93
25,CCSC(C)C(=O)N1CCC(c2nn(C)c(=O)n2-c2ccccc2)CC1 (stereo not drawn),-5.623
26,N#Cc1ccc(OC2CCN(CC(=O)NCC(F)(F)F)CC2)cc1,6.533
